Where “and” joins values, the source holds several entries; their conditions need not be identical. Identical values can stand only once. A number with no mark means an inactive call. Calls of active or inactive are those of the source. Cut-off read from the data, not from the text of the source: active = remaining activity below about 50%; inactive = the rest.
The molecules below were run against Phospholipase D1 (Homo sapiens) (UniProt Q13393) (assay: PLD1 inhibitors in cells, Calu-1 cells, single concentration (AID 602144;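 note: tested at 200 nM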)). Conditions: cellular PLD1 activity, hits give low values.
Chain of Phospholipase D1 (Homo sapiens) (Q13393 whole entry, looked up): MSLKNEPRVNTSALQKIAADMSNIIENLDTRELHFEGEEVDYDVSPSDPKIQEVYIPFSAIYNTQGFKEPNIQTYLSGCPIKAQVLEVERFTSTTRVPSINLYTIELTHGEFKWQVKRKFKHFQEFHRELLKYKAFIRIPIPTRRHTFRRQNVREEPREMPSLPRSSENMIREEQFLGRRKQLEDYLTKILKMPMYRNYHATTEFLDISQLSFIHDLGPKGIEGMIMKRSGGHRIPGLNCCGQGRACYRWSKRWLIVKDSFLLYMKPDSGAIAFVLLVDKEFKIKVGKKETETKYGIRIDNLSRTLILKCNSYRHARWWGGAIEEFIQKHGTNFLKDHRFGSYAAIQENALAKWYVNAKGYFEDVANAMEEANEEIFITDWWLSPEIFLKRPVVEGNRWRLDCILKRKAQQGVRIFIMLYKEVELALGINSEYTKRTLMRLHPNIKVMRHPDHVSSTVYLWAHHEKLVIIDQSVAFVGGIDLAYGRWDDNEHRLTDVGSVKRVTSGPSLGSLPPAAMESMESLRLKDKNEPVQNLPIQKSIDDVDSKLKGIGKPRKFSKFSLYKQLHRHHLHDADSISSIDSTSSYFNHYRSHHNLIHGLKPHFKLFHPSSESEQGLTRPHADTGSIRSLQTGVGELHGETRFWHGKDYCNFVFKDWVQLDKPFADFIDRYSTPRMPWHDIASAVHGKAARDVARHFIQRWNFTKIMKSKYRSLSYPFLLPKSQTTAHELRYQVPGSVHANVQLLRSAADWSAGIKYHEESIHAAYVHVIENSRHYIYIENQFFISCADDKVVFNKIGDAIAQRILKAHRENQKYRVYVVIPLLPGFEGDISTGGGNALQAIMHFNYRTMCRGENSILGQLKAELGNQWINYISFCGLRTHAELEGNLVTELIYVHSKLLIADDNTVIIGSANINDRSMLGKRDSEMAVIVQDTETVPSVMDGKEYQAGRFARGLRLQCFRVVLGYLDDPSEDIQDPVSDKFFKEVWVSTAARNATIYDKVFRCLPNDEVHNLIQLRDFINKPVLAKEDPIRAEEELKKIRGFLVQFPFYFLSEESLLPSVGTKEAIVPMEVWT
Chain of Phospholipase D1 (Homo sapiens) (Q13393 whole entry, looked up): as above

Row | Compound | remaining activity
1 | O=C(NCCN1CCC2(CC1)C(=O)NCN2c1ccc(Br)cc1)c1cc2cc(F)ccc2[nH]1 | 55.7%
2 | O=C(NCCN1CCC2(CC1)C(=O)NCN2c1ccccc1)C1CCc2ccccc2C1 (stereo unspecified) | 103% and 104%
3 | O=C(c1cnc2ccccc2c1)N1CC(N2CCC(n3c(=O)[nH]c4cc(Br)ccc43)CC2)C1 | 81.6%
4 | O=C(c1cnc2ccccc2c1)N1CCCC1CN1CCC(n2c(=O)[nH]c3ccccc32)CC1 (stereo unspecified) | 122%
5 | O=C(c1ccc(F)c(F)c1)N1CCCC1CN1CCC(n2c(=O)[nH]c3ccccc32)CC1 (stereo unspecified) | 85.3% and 91.1%
6 | O=C(NCCN1CCC2(CC1)C(=O)NCN2c1cccc(Cl)c1)c1cc2cc(F)ccc2[nH]1 | 58%
7 | O=C(NCCN1CCC2(CC1)C(=O)NCN2c1ccccc1)c1cscn1 | 92.4%
8 | CCCCCC(=O)N(CCN1CCC2(CC1)C(=O)NCN2c1cccc(F)c1)C(=O)CCCCC | 90.1%
9 | O=C(c1ccc(F)c(F)c1)N1CCC[C@@H]1CN1CCC2(CC1)C(=O)NCN2c1ccccc1 | 93.7%
10 | O=C(N[C@@H](Cc1ccccc1)CN1CCC2(CC1)C(=O)NCN2c1ccccc1)c1ccc(F)c(F)c1 | 75.5%
11 | O=C(c1ccc(F)c(F)c1)N(CCN1CCC2(CC1)C(=O)NCN2c1cccc(F)c1)C(=O)c1ccc(F)c(F)c1 | 101%
12 | O=C(CCN1CCC2(CC1)C(=O)NCN2c1ccccc1)Nc1ccc(F)c(F)c1 | 125%
13 | Cc1cccc(C(=O)N[C@@H](C)CN2CCC3(CC2)C(=O)NCN3c2ccccc2)c1 | 70%
14 | C[C@@H](CN1CCC2(CC1)C(=O)NCN2c1ccc(F)c(F)c1)NC(=O)c1cc2cc(F)ccc2[nH]1 | 0% (active)
15 | O=C(NCCN1CCC2(CC1)C(=O)NCN2c1ccc(Cl)cc1)c1cc2cc(F)ccc2[nH]1 | 79.4%
16 | O=C(NCCN1CCC2(CC1)C(=O)NCN2c1ccccc1)c1ccc(-c2ccccc2)o1 | 132%
17 | C[C@H](N)CN1CCC2(CC1)C(=O)NCN2c1ccccc1 (tested in a mixture with another compound) | 96.4%
18 | Cc1ccc(C(=O)NCCN2CCC3(CC2)C(=O)NCN3c2ccccc2)c(O)c1 | 89.1%

Row | Compound | remaining activity
19 | O=C(NCCN1CCC2(CC1)C(=O)NCN2c1ccccc1)c1cccc(F)n1 | 138%
20 | O=C(NCCN1CCC2(CC1)C(=O)NCN2c1ccc(Cl)cc1)c1ccc2ccccc2c1 | 103%
21 | O=C(NCCN1CCC2(CC1)C(=O)NCN2c1ccc(Cl)cc1)c1ccc(Cl)cc1 | 103%
22 | CC1(C)C(C(=O)NCCN2CCC3(CC2)C(=O)NCN3c2ccccc2)C1(C)C | 104%
23 | O=C(CCCl)NCCN1CCC2(CC1)C(=O)NCN2c1cccc(F)c1 | 75.7%
24 | O=C(c1cnc2ccccc2c1)N1CCC[C@@H]1CN1CCC2(CC1)C(=O)NCN2c1ccccc1 | 107%
25 | O=C(NCCN1CCC2(CC1)C(=O)NCN2c1ccccc1)c1ccc(F)cc1O | 107%
26 | O=C(NCCN1CCC2(CC1)C(=O)NCN2c1cccc(Br)c1)c1ccc2ccccc2c1 | 76.6%
27 | O=C(NCCCCCCN1CCC2(CC1)C(=O)NCN2c1ccccc1)c1cnc2ccccc2c1 | 122%
28 | COc1cc(OC)cc(C(=O)NCCN2CCC3(CC2)C(=O)NCN3c2cccc(F)c2)c1 | 97%
29 | CCCCCC(=O)NCCN1CCC2(CC1)C(=O)NCN2c1cccc(F)c1 | 109%
30 | O=C(NCCN1CCC2(CC1)C(=O)NCN2c1cccc(F)c1)c1cccc(F)c1 | 100%
31 | O=C(NCCN1CCC2(CC1)C(=O)NCN2c1ccc(F)c(F)c1)c1ccc2ccccc2c1 | 84.3%
32 | O=C(NCCN1CCC2(CC1)C(=O)NCN2c1ccc(F)cc1)c1cc2ccccc2[nH]1 | 32.3% (active)
33 | COc1ccc(CC(=O)NCCN2CCC3(CC2)C(=O)NCN3c2cccc(F)c2)cc1OC | 108% and 107%
34 | O=C(NCCN1CCC2(CC1)C(=O)NCN2c1ccccc1)c1cc(=O)c2cc(Br)ccc2o1 | 110%
35 | O=C(c1ccc2ccccc2c1)N1CC(N2CCC(n3c(=O)[nH]c4ccccc43)CC2)C1 | 108%
36 | O=C(NCCN1CCC2(CC1)C(=O)NCN2c1ccc(Br)cc1)c1ccc(F)cc1 | 78.5%

From PubChem BioAssay AID602144 (Vanderbilt Specialized Chemistry Center, 2011)
